Experimental data from PubChem BioAssay AID624117 (National Center for Advancing Translational Sciences (NCATS), 2012).
Records with an inconclusive call do not appear. A call without a number means that no potency is given here. Calls of active or inactive are those of the source. Calls follow the shape of the dose curve; as a rule, active = well fitted curve in the direction sought with a large enough effect; inconclusive = small, poorly fitted or top-dose-only effect, or another doubt; inactive = no such curve, though single readings can be large or run the other way.
Potency is read from the fitted curve at half-maximal effect.

Assay: qHTS Assay for Rab9 Promoter Activators: Hit Validation Using Renilla Luciferase Read-Out
Conditions: Huh7 NPC1 promoter Renilla luciferase reporter, 24 h; series mostly up to 76.9 µM
How it was run: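 Huh7 cells stably carrying NPC promoter-luciferase, 1,500 cells/well, exposed to compound for 24 h at 37 deg C. Luminescence read 10 min after […] addition; validation of firefly-read primary hits.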
In the case of `O=C(CCCOc1ccc(Cl)cc1)N1CCCCC1`, the Potency is reported as “inactive”.
With `CN(C)/C=N/c1c(C#N)cnn1-c1nc2ccccc2s1` the Potency was “inactive”.
With `CCOc1cc(C(=O)N=c2sccn2C)ccc1OC(F)F` the Potency was “inactive”.
For `COCC1CCN(C(=O)c2ccc3oc(Cc4ccccc4)nc3c2)C1` (centres undefined), the Potency was “inactive”.
In the case of `COc1ccc(S(=O)(=O)NC(C(=O)NCCc2ccccn2)C(C)C)cc1` (centres undefined), the Potency is reported as “inactive”.
With `NNC(=O)c1cccc(S(=O)(=O)Nc2cc(Cl)ccc2Cl)c1` the Potency was “inactive”.
For `NCCOc1ccccc1-c1ccccc1`, the Potency was “inactive”.
In the case of `OCCC1CN(Cc2nc3ccccc3s2)CCN1C1CCCC1` (centres undefined), the Potency is reported as “inactive”.
With `O=C(CN1C(=O)COc2ccc(Cl)cc21)NCC1CCCO1` (centres undefined) the Potency was “inactive”.
For `CC(Sc1nnc(C(F)(F)F)n1C)C(=O)Nc1ccc(S(N)(=O)=O)cc1` (centres undefined), the Potency was “inactive”.
With `CCOC(=O)c1csc(COc2ccc(OC)cc2)n1` the Potency was “inactive”.
For `Cc1ccc(S(=O)(=O)/N=C(/Nc2ccccn2)c2ccc(Cl)cc2)cc1`, the Potency was 20.7 µM (active).
In the case of `CCN(CC(=O)N(CC(C)C)c1c(N)n(CC(C)C)c(=O)[nH]c1=O)Cc1nc2ccccc2c(=O)[nH]1`, the Potency is reported as “inactive”.
With `NC(=O)C(=O)NN=C1C2CC3CC(C2)CC1C3` the Potency was “inactive”.
For `Nc1nc(SCCO)[nH]c(=O)c1NC(=O)c1ccco1`, the Potency was “inactive”.
With `O=C(CCc1cccc(Cl)c1)NC1CCCN(Cc2ccccc2F)C1` (centres undefined) the Potency was “inactive”.
In the case of `O=C(C1COc2ccccc2O1)N1CCN(S(=O)(=O)c2ccccc2)CC1` (centres undefined), the Potency is reported as “inactive”.
For `Cc1nc2sc(C(=O)OC(C)C)c(N)c2c(C)c1C`, the Potency was “inactive”.
With `O=C(NCCc1ccccc1)c1cc2ncc(Br)cn2n1` the Potency was “inactive”.
With `O=C(CCNC(=O)c1ccc(Br)o1)NCc1ccc(Cl)cc1` the Potency was “inactive”.
In the case of `COc1ccc(NC(=S)NNC(=O)c2cccs2)cc1`, the Potency is reported as “inactive”.
With `CCCCCCOc1ccc(OC(=O)c2cccnc2)cc1` the Potency was 2.07 µM (active).
With `Cc1nnc2n(c1=O)N=C(c1ccc(Cl)cc1)CS2` the Potency was “inactive”.
For `Cc1ccc(C(=O)Nc2ccc(N3CCN(C)CC3)nc2)cc1`, the Potency was “inactive”.
In the case of `CC(=O)Nc1ccc(NC(=O)COc2ncnc3ccccc23)cc1`, the Potency is reported as “inactive”.
With `S=C1NCN(CCc2ccccc2)CN1Cc1ccccc1` the Potency was “inactive”.
In the case of `CC1CC(C)CN(CC(=O)N2CCOCC2)C1` (centres undefined), the Potency is reported as “inactive”.
For `COC(=O)c1cn(NC(=O)C2CCCCC2)c(=O)c2ccccc12`, the Potency was “inactive”.
In the case of `CCC(=O)N1c2ccccc2NC2=C(C(=O)CCC2)C1c1ccc(N(C)C)cc1` (centres undefined), the Potency is reported as “inactive”.
With `O=C(CSc1nnc(-c2csc3c2CCCC3)o1)Nc1ccccc1` the Potency was “inactive”.
For `CCCCn1c(Nc2ccc(OC)cc2)nc2ccccc21`, the Potency was “inactive”.
For `CCOC(=O)CSc1nc2cc(C)ccc2cc1C#N`, the Potency was “inactive”.
In the case of `COc1cccc(C(C(=O)NC2CCCC2)N(CCC(C)C)C(=O)CCC(=O)Nc2cc(C)on2)c1` (centres undefined), the Potency is reported as “inactive”.
For `COc1ccc(C(c2nnnn2CCc2ccccc2)N2CCN(C3CCCC3)CC2)cc1` (centres undefined), the Potency was “inactive”.
With `CCC1=[N+](CC(=O)c2ccc(C)cc2)CCn2cccc21` the Potency was “inactive”.
With `CCOc1cc(C2C(C#N)=C(N)Oc3n[nH]c(C)c32)ccc1OCCN1CCOCC1` (centres undefined) the Potency was “inactive”.
With `COCc1cc(C)nc(N/N=C/c2ccc(-c3ccc(Cl)cc3[N+](=O)[O-])o2)c1C#N` the Potency was “inactive”.
With `Cc1csc(NC(=O)CSc2nnc(-c3ccncc3)o2)n1` the Potency was “inactive”.
With `COc1ccc2oc(=O)c(C(=O)NC(C)c3ccccc3)cc2c1` (centres undefined) the Potency was “inactive”.
